PubChem BioAssay (Tox21)
Results filed as inconclusive are left out. Unmarked numbers belong to inactive results. The call rests on the fitted dose curve; in most records, active means well fitted cell-killing curve with a large enough effect in the repeat runs; inconclusive means weak or mixed curves; inactive means flat fitted curve, though single readings scatter.

Assay: qHTS assay to identify small molecule antagonists of the estrogen related receptor (ERR) signaling pathway from Tox21 library - cell viability counter screen (AID 1224834); further: nearly all actives have a fitted effect of over 30% in size
Details: ERR reporter cells viability, CellTiter-Fluor, 17.5 h; series mostly up to 92.4 µM; viability change, negative = cytotoxic: at the top concentration
Text: National Center for Advancing Translational Sciences [NCATS]
NIH Chemical Genomics Center [NCGC]
U.S. Environmental Protection Agency [EPA]
National Institutes of Environmental Health Sciences [NIEHS]
National Toxicology Program [NTP]
U.S. Food and Drug Administration [FDA]
Estrogen related receptors (ERRs), the first orphan nuclear receptors discovered, play an important role in the control of cellular energy metabolism. ERRs are required for high-energy production in response to the environmental challenges. ERR-alpha was also identified as an adverse marker for breast cancer progression; ERR-alpha-positive tumors have a poor prognosis. To screen and to identify environmental compounds that perturb the ERR signaling pathways could provide valuable information for potential therapeutic or preventive measures in the treatment of metabolic disease. To differentiate true ERR antagonists or agonist from cytotoxic substances, the assay is multiplexed with cell viability assay.
Tox21 Assay Protocol Summary:
The ERR cells were dispensed at 2,000 cells/5 ul/well in 1536-well white plates using a Multidrop dispenser. After the assay plates were incubated at a 37 C/5% CO2 incubator for 6 hours, 23 nL of compounds dissolved in DMSO, positive and negative controls or DMSO only was transferred to the assay plate by a pin tool. The plates were incubated at 37 C for 17.5 hours. 1 ul/well of CellTiter-Fluor reagent was added into the assay plates using a Flying Reagent Dispenser. After 30-minute incubation at 37 C/5% CO2, the fluorescence intensity in the plates was measured using a ViewLux plate reader.
On the % scale 0 is the no-effect control and ±100 the full control effect.

SMILES | viability change, negative = cytotoxic
C[N+](C)(C)CC(O)CCl (stereo not given) | 1.6%
COc1cc2c3cc1Oc1cc(ccc1O)C[C@@H]1c4c(cc(OC)c(O)c4Oc4ccc(cc4)C[C@@H]3N(C)CC2)CC[N+]1(C)C | 5.81% [at 42.5 µM]
Cc1ccc(S(=O)(=O)NC(=O)NC2CCCCCCC2)cc1 | 0.837% [at 42.5 µM]
Cc1cc(C)cc([N+](=O)[O-])c1 | 3.08%
CNC(=O)NC | 2.84%
COCC(=O)Nc1c(I)c(C(=O)NCC(O)CO)c(I)c(C(=O)N(C)CC(O)CO)c1I (stereo not given) | 0.794% [at 42.5 µM]
O=CO | -0.634% [at 8.39 µM]
CCN(Cc1cccc(S(=O)(=O)O)c1)c1ccccc1 | 0.795%
NS(=O)(=O)c1cc2c(cc1Cl)NC(CC1CCCC1)NS2(=O)=O (stereo not given) | 3.89% [at 42.5 µM]
CN(C)CCCNCCC#N | 1.35%
COc1cc2c(Nc3ccc(Br)cc3F)ncnc2cc1OCC1CCN(C)CC1 | 0.168% [at 42.5 µM]
Cc1ccc2c(c1)c1c3n2CCNC3CCC1 (stereo not given) | 1.64% [at 42.5 µM]
Cc1nc(C)nc(N2C[C@@H](C)N(c3ccnc([C@@H](C)O)n3)[C@@H](C)C2)n1 | -4.99% [at 42.5 µM]
NS(=O)(=O)c1ccc(Cl)c(S(N)(=O)=O)c1 | 3.84% [at 42.5 µM]
Nc1cc(S(=O)(=O)O)ccc1S(=O)(=O)O | 5.84%
C=C[Si](C)(C)O[Si](C)(C)C=C | -9.63%
O=C(Nc1cccc(C2=NCCN2)c1)Nc1cccc(C2=NCCN2)c1 | 1.33% [at 19 µM]
O=C(O)c1c(Cl)ccc(Cl)c1Cl | 4.09%
CCN1CN(CC)CN(CC)C1 | 4.49%
COc1cccc2sc(N)nc12 | 1.07%

SMILES | viability change, negative = cytotoxic
CCCCC(CC)C(=O)OC(C)C (stereo not given) | 5.64%
CCC(CO)CO | 6.71%
CCC(O)C(C)(C)C (stereo not given) | -2.73%
CC(C)CCO | 0.509%
Cc1cc(O)c2c(c1)C(=O)c1cccc(O)c1C2=O | -10.4% [at 42.5 µM]
C=CCOCC(O)CCl (stereo not given) | 0.327%
O=S1(=O)CCCC1 | 1.33%
CCOC(=O)CCCCCCCCC(=O)OCC | 1.99%
N#CCCOCCOCCC#N | 8.51%
O=C(O)Cc1cccc(-c2cc(CCCCCCc3ccc(O[C@H]4O[C@H](CO)[C@@H](O)[C@H](O)[C@@H]4O)c(-c4cccc(CC(=O)O)c4)c3)ccc2O[C@H]2O[C@H](CO)[C@@H](O)[C@H](O)[C@@H]2O)c1 | -1.71% [at 0.349 µM]
C[C@@H]1C[C@H]2[C@@H]3C[C@H](F)C4=CC(=O)C=C[C@]4(C)[C@@]3(F)[C@@H](O)C[C@]2(C)[C@@]1(O)C(=O)CO | -4.87% [at 42.5 µM]
O=C(Oc1ccccc1C(=O)O)c1ccccc1O | 0.0395% [at 42.5 µM]
CC(=O)OC[C@H]1O[C@@H](OC(C)=O)[C@H](OC(C)=O)[C@@H]1OC(C)=O | 2.23% [at 42.5 µM]
CCCCCCCCCCCCCC(=O)OC | -0.0327%
CC(=O)Nc1ncc([N+](=O)[O-])s1 | -10.4% [at 42.5 µM]
CC(=O)OCC(=O)[C@@]1(O)[C@H](OC(C)=O)C[C@H]2[C@@H]3CCC4=CC(=O)C=C[C@]4(C)[C@@]3(F)[C@@H](O)C[C@@]21C | 6.15% [at 42.5 µM]
CC(C)CCCC(C)CC=O (stereo not given) | 3.57%
Cc1oc(=O)oc1CN1CCN(c2cc3c(cc2F)c(=O)c(C(=O)O)c2n3C(C)S2)CC1 (stereo not given) | 2.64% [at 42.5 µM]
CN(C1CCCCC1)S(=O)(=O)c1ccccc1N | -2.18%
CCCCC(CC)CNC(=O)CC(C)OC(=O)CCC(=O)O (stereo not given) | 4.7% [at 42.5 µM]
